Data published in the supplement of paper PMC4206461.
Unmarked numbers belong to inactive results.

System: Pseudomonas aeruginosa PA14 wild type
Assay: respiration area under curve with compound as sole nitrogen source, 24 h (OmniLog AUC (arbitrary units)); higher = more respiration / better utilisation as nitrogen source, active = 2000 or more
Protocol: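 Biolog Phenotype MicroArray plates PM6-PM8: each di/tripeptide is the sole nitrogen source (IF-0 medium with succinate/ferric citrate and dye mix A). Tetrazolium reduction was read in the OmniLog every 15 min for 24 h at 37°C and summarised as area under the respiration curve (arbitrary units). The paper counts values below 2000 as no respiration and above 8000 as solid respiration. Replicate datasets are averaged.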

Row | Structure (SMILES) | respiration area under curve
1 | C[C@H](NC(=O)[C@@H](N)[C@@H](C)O)C(=O)O (plate: PM7) | 10500 (active)
2 | CC[C@H](C)[C@H](N)C(=O)N[C@@H](Cc1ccc(O)cc1)C(=O)O (plate: PM6) | 2310 (active)
3 | CSCCC(NC(=O)C(N)C(C)C)C(=O)O (stereo not given) (plate: PM8) | 4440 (active)
4 | CSCC[C@H](N)C(=O)NCC(=O)O (plate: PM7) | 5050 (active)
5 | C[C@H](NC(=O)[C@@H](N)CCC(=O)O)C(=O)O (plate: PM8) | 9190 (active)
6 | NCC(=O)N[C@H](CO)C(=O)O (plate: PM8) | 641
7 | CSCC[C@H](NC(=O)[C@@H](N)CO)C(=O)O (plate: PM7) | 4420 (active)
8 | CC(C)C[C@H](NC(=O)[C@@H](N)CCCN=C(N)N)C(=O)O (plate: PM6) | 9430 (active)
9 | CC[C@H](C)[C@H](N)C(=O)N[C@@H](CCSC)C(=O)O (plate: PM6) | 1290
10 | NC(N)=NCCC[C@H](NC(=O)[C@@H](N)CCCN=C(N)N)C(=O)O (plate: PM6) | 10100 (active)
11 | NC(=O)C[C@H](NC(=O)[C@@H](N)CO)C(=O)O (plate: PM8) | 12500 (active)
12 | CSCC[C@H](N)C(=O)N[C@H](C(=O)O)[C@@H](C)O (plate: PM8) | 4350 (active)
13 | O=C(O)CC(NC(=O)C1CCCN1)C(=O)O (stereo not given) (plate: PM7) | 4460 (active)
14 | NC(N)=NCCC[C@H](N)C(=O)N[C@@H](Cc1ccc(O)cc1)C(=O)O (plate: PM6) | 9840 (active)
15 | N[C@@H](Cc1ccccc1)C(=O)N[C@@H](Cc1c[nH]c2ccccc12)C(=O)O (plate: PM7) | 524
16 | CC(C)[C@H](NC(=O)[C@@H](N)Cc1c[nH]c2ccccc12)C(=O)O (plate: PM8) | 3080 (active)
17 | N[C@@H](CC(=O)O)C(=O)N[C@@H](CC(=O)O)C(=O)O (plate: PM6) | 119
18 | NCC(=O)N[C@@H](CCCN=C(N)N)C(=O)O (plate: PM6) | 8640 (active)
19 | C[C@H](NC(=O)[C@@H]1CCCN1)C(=O)O (plate: PM7) | 8890 (active)
20 | NCC(=O)N[C@@H](Cc1ccccc1)C(=O)N[C@@H](Cc1ccccc1)C(=O)O (plate: PM8) | 8980 (active)

Row | Structure (SMILES) | respiration area under curve
21 | C[C@H](N)C(=O)N[C@H](C(=O)O)[C@@H](C)O (plate: PM6) | 6750 (active)
22 | NC(N)=NCCC[C@H](N)C(=O)N[C@@H](Cc1c[nH]c2ccccc12)C(=O)O (plate: PM6) | 8730 (active)
23 | CSCC[C@H](N)C(=O)N[C@@H](CC(=O)O)C(=O)O (plate: PM7) | 4700 (active)
24 | CC(C)C[C@H](NC(=O)[C@@H](N)CC(C)C)C(=O)O (plate: PM6) | 3640 (active)
25 | CC[C@H](C)[C@H](N)C(=O)N[C@@H](CO)C(=O)O (plate: PM6) | 6110 (active)
26 | NCC(=O)N1CCC[C@H]1C(=O)O (plate: PM6) | 9130 (active)
27 | CC(C)C(NC(=O)C1CCCN1)C(=O)O (stereo not given) (plate: PM8) | 7080 (active)
28 | NC(Cc1c[nH]c2ccccc12)C(=O)NC(Cc1ccccc1)C(=O)O (stereo not given) (plate: PM7) | 547
29 | N[C@@H](Cc1ccc(O)cc1)C(=O)N[C@@H](Cc1ccc(O)cc1)C(=O)O (plate: PM7) | 7080 (active)
30 | CC[C@H](C)[C@H](N)C(=O)N[C@@H](C)C(=O)O (plate: PM6) | 5290 (active)
31 | C[C@H](NC(=O)[C@@H](N)Cc1ccc(O)cc1)C(=O)O (plate: PM7) | 11200 (active)
32 | C[C@H](N)C(=O)N[C@@H](CC(=O)O)C(=O)O (plate: PM8) | 10500 (active)
33 | CC[C@H](C)[C@H](N)C(=O)N[C@H](C(=O)O)C(C)C (plate: PM6) | 6570 (active)
34 | N[C@@H](Cc1ccccc1)C(=O)N[C@@H](CC(=O)O)C(=O)O (plate: PM8) | 2860 (active)
35 | C[C@H](NC(=O)[C@@H](N)CCCN=C(N)N)C(=O)O (plate: PM6) | 9790 (active)
36 | CC(C)C[C@H](N)C(=O)NCC(=O)O (plate: PM6) | 8220 (active)
37 | CC(C)C[C@H](NC(=O)[C@@H](N)Cc1c[nH]c2ccccc12)C(=O)O (plate: PM7) | 3760 (active)
38 | CSCC[C@H](NC(=O)CN)C(=O)O (plate: PM6) | 327
39 | NCC(=O)N[C@@H](Cc1ccc(O)cc1)C(=O)O (plate: PM6) | 2560 (active)
40 | N[C@@H](Cc1c[nH]c2ccccc12)C(=O)NCC(=O)O (plate: PM7) | 3340 (active)
